Reference: PubChem BioAssay (NCI)
This is part of a sample that, as a whole, favours compounds with a hit. Of some 83,000 tested, about 20% had one in any assay.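 Single-dose data. Exposure time 48 hours. Values below 10 considered active.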

Legend:
Experiment in all cases: NCI-60 one-dose screen, 48 h (100 = growth as untreated, 0 = no growth, -100 = all killed)
Conditions in all cases: 10 µM unless noted
[1] = test system: NCI-H23 lung
[2] = test system: NCI-H226 lung
[3] = test system: NCI-H322M lung
[4] = test system: HOP-62 NSCLC
[5] = test system: NCI-H460 lung
[6] = test system: HOP-92 NSCLC
[7] = test system: A549/ATCC NSCLC
[8] = test system: 786-0 renal
[9] = test system: COLO 205 colon
[10] = test system: DU-145 prostate
[11] = test system: K-562 leukemia
[12] = test system: MALME-3M melanoma
[13] = test system: MDA-MB-231 breast
[14] = test system: RXF 393 renal
[15] = test system: SF-268 CNS
[16] = test system: SF-295 CNS
[17] = test system: SF-539 CNS
[18] = test system: UACC-257 melanoma
[19] = test system: M14 melanoma

Measured: growth

CCCCN(CCCC)C(=O)CC
inactive: [1] 102% | [2] 104% | [3] 117% | [4] 119% | [5] 108% | [6] 96.4% | [7] 106% | [8] 102% | [9] 119% | [10] 112% | [11] 101% | [12] 124% | [13] 114% | [14] 128% | [15] 105% | [16] 109% | [17] 112% | [18] 129% | [19] 111%

CC(NNC(C)c1ccccc1)c1ccccc1 (centres undefined)
inactive: [1] 103% | [2] 98.8% | [3] 122% | [4] 105% | [5] 106% | [6] 96.4% | [7] 104% | [8] 109% | [9] 105% | [10] 110% | [11] 114% | [12] 123% | [13] 113% | [14] 116% | [15] 109% | [16] 111% | [17] 101% | [18] 109% | [19] 101%

COc1ccc(N=Cc2c(O)ccc3c2oc2cc(Cl)c(O)c(Cl)c23)cc1
inactive: [1] 93.7% | [2] 101% | [3] 122% | [4] 95% | [5] 99.8% | [6] 88.8% | [7] 95.5% | [8] 88.8% | [9] 131% | [10] 125% | [11] 81.1% | [12] 106% | [13] 107% | [15] 105% | [16] 115% | [17] 96.7% | [18] 76.5% | [19] 94.9%

Cc1nn(-c2ccc([N+](=O)[O-])cc2)c2ncnc(NCCc3ccccc3)c12
inactive: [1] 95.9% | [2] 97.8% | [3] 116% | [4] 102% | [5] 91.6% | [6] 91.3% | [7] 99.8% | [8] 105% | [9] 104% | [10] 110% | [11] 76.8% | [12] 121% | [13] 102% | [14] 102% | [15] 94.7% | [16] 111% | [17] 99.5% | [18] 106%

CC(=O)Nc1ccc(/C=C/C(=O)c2ccccc2)cc1
inactive: [1] 102% | [2] 102% | [3] 120% | [4] 97.1% | [5] 105% | [6] 74.7% | [7] 92.6% | [8] 98.5% | [9] 112% | [10] 86.6% | [11] 36.7% | [12] 120% | [13] 104% | [14] 68.2% | [15] 89.1% | [16] 106% | [17] 96.6% | [18] 89.3% | [19] 97.7%

N#Cc1c(-c2ccccc2)nc(SCC(=O)N2CCN(c3ccccc3)CC2)[nH]c1=O
inactive: [1] 96.4% | [2] 108% | [3] 95.8% | [4] 87.7% | [5] 110% | [6] 85% | [7] 96.6% | [8] 97.9% | [9] 103% | [10] 120% | [11] 112% | [12] 94.9% | [13] 115% | [14] 104% | [15] 111% | [16] 102% | [17] 99.2% | [18] 89.2% | [19] 96.7%

Cc1ccc(-c2csc(NC(=O)CCCCl)n2)cc1
inactive: [1] 93.1% | [2] 78.5% | [3] 87.4% | [4] 101% | [5] 103% | [6] 74.8% | [7] 90.5% | [8] 87.3% | [9] 112% | [10] 99.9% | [11] 74.6% | [12] 94% | [13] 95.8% | [14] 105% | [15] 85.8% | [16] 83.5% | [17] 96.3% | [18] 103% | [19] 103%

Nc1cc2c(cc1C(=O)c1cccc(F)c1)OCCO2
inactive: [1] 95.4% | [2] 91.4% | [3] 98.5% | [4] 95% | [5] 104% | [6] 72.9% | [7] 91.6% | [8] 94% | [9] 111% | [10] 109% | [12] 109% | [13] 102% | [14] 104% | [15] 98.4% | [16] 94.5% | [17] 103% | [18] 93.4% | [19] 107%
